In the library only some 19% were active in any assay of this set; here they are far more common.
TGFb SMAD3 inh: TGF-b pathway inhibition; HepG2 CAGA-GFP TGF-b/SMAD3 reporter, GFP fluorescence, 18 h; TGF-beta stimulated, 500 pg/mL final; 410,000 tested, 1.2% active; Potency, µM (top dose mostly 46.1 µM), hits mostly inhibitors; note: nearly all actives have a fitted effect of over 65% in size
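Cell-based qHTS in HEPG2 carrying a CAGA-GFP Smad reporter; compounds added before 500 pg/mL final TGF-beta, 18 h incubation at 37 degrees C, GFP fluorescence quantified per cell by imaging cytometry.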
HepG2 tox: HepG2 cytotoxicity, counter-screen for TGF-b inhibitors; HepG2 CAGA-GFP viability, ATP luminescence, 18 h; Potency, µM (highest dose often 46.1 µM), usual class: cytotoxic; 410,000 tested, 0.76% active
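HepG2 CAGA-GFP cells (1000/well, DMEM with 1% FBS) received compound, then TGF-beta at 500 pg/mL final, and were incubated 18 hours at 37 degrees C. Viability was read by CellTiter-Glo luminescence. Media-only wells were set as complete cell-killing and DMSO as no toxicity.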
TDP1 cell noCPT: qHTS for Inhibitors of human tyrosyl-DNA phosphodiesterase 1 (TDP1): qHTS in cells in absence of CPT. Potency, µM (series often up to 46.2 µM), hits mostly inhibitors. DT40 Tdp1-/- hTDP1 cells, no CPT, ATP luminescence, 48 h. 420,000 tested, 15% active; note: nearly all actives have a fitted effect of over 55% in size
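Luminescent ATP content (CellTiter-Glo) served as the growth readout. Knockout chicken DT40 cells expressing human TDP1 were exposed to compounds without camptothecin for a minimum 48 hr at 37 °C.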
DT40 TDP1 CPT: growth inhibition of DT40 Tdp1-/-;hTDP1 cells with camptothecin (screen for TDP1 inhibitors) | chicken DT40 Tdp1-/-;hTDP1 cells + 20 nM CPT, ATP luminescence, 48 h | Potency, µM (top dose mostly 46.2 µM), usual class: inhibitors | 420,000 tested, 12% active; note: nearly all actives have a fitted effect of over 55% in size
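Chicken DT40 Tdp1-/- cells complemented with human TDP1, 400 cells/well, exposed to compounds plus 20 nM camptothecin for at least 48 h at 37 C; viability read as ATP content by CellTiter-Glo luminescence.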
IL1B secr inh: inflammasome signaling inhibition, IL-1 beta readout; THP-1 LPS/ATP IL-1B secretion, AlphaLISA, 16 h; stronger effect = lower value; activity change, % at 57.5 µM; 360,000 tested, 4.7% active; in the data active = activity change below about -50%; inconclusive = mostly about -30% to -49%
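Secreted IL-1B measured by AlphaLISA bead assay after 16 h compound exposure of THP-1 cells; compounds (final up to 57.5 uM) added 1 h before LPS (250 ng/mL) and ATP (1.25 mM) stimulation; lower signal means less secretion.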
TDP1 block: blocks human tyrosyl-DNA phosphodiesterase 1 | Q9NUW8 | recombinant TDP1, AlphaScreen DNA substrate cleavage | Potency, µM (doses to about 130 µM), most hits filed as inhibitors | 350,000 tested, 0.28% active; note: nearly all actives have a fitted effect of over 40% in size
Target sequence (Q9NUW8 whole entry, looked up): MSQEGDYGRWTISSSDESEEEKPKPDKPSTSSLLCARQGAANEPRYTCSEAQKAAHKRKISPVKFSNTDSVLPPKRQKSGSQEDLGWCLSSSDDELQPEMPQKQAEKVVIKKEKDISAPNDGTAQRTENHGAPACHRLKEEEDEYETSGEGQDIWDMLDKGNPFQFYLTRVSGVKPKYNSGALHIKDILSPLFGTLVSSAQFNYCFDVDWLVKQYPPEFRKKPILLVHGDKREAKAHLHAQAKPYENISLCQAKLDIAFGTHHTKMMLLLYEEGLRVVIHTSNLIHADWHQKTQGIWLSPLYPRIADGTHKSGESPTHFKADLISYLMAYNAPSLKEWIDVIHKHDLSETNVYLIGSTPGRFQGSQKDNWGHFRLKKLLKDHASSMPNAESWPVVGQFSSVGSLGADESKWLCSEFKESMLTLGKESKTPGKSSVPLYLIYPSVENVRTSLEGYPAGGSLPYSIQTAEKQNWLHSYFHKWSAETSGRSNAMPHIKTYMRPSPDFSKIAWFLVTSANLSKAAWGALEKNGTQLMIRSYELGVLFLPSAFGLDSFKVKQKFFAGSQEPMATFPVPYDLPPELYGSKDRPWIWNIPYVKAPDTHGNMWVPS
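Compounds were preincubated with Tdp1 (1 nM final) for 15 min at room temperature before substrate (15 nM final) started a 5 min reaction; beads (10 ug/ml final) were then added for 10 min before AlphaScreen detection.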
Numbers stand for hits; . = inactive; ? = inconclusive; / = no result shown; [ ] = remark or other dose. Unless noted, calls come from the whole dose curve; as a rule, active = well fitted curve in the direction sought with a large enough effect; inconclusive = small, poorly fitted or top-dose-only effect, or another doubt; inactive = no such curve, though single readings can be large; an effect the other way counts as inactive or inconclusive.

SMILES	TGFb SMAD3 inh	HepG2 tox	TDP1 cell noCPT	DT40 TDP1 CPT	IL1B secr inh	TDP1 block
NNC(=O)c1[nH]c(-c2ccccc2)cc1-c1ccccc1	.	.	?	.	.	/
CCc1nc2cc(C(=O)N3CCC[C@H]3C(=O)OC)cc(NC(=O)c3ccccc3OC)c2n1C	/	/	.	.[9.04 µM]	/	/
O=C1C(c2ccccc2)=[N+]([O-])c2ccccc21	?	11.2µM	4.11µM	5.17µM	-87.9	.
COc1cc(/C=N/NC(=O)c2ccc(Cn3cc([N+](=O)[O-])cn3)o2)cc(Br)c1O	15.8µM	.	.	.	.	.
O=c1c2ccccc2c(C=Nc2ccc(S(=O)(=O)Nc3ncccn3)cc2)c(O)n1-c1cccc(Cl)c1	/	/	/	/	/	.
CCn1c(=O)c2sccc2n2c(CCC(=O)Nc3ccc(C(C)C)cc3)nnc12	.	.	23µM	?	/	.
O=C(NCc1cccs1)c1ccc2c(c1)N(Cc1cccc(F)c1)C(=O)c1ccccc1S2	.	.	.	.	/	.
O=S(=O)(c1ccccc1)N1CCC2(CCN(Cc3ccncc3)CC2)CC1	/	/	21µM	?	/	/
CCc1nc2c(OCc3ccc(Cl)cc3)cccn2c1N(C=O)Cc1ccccc1	?	.	23µM	?	.	/
CCN(CC)S(=O)(=O)c1ccc(Nc2ccc(-c3ccc4c(c3)OCCO4)nn2)cc1	.	.	?	5.2µM	.	.
Cc1c(C(=O)O)oc2ccc(S(=O)(=O)N3CCCC3)cc12	.	.	.	.	.	.
COc1ccc(-n2c(=O)c(C)nc3cnc(N(C)C)nc32)cc1	/	/	.	.	/	/
CCc1cnc2c(c1SCC(=O)Nc1ccc(Cl)cc1)c(=O)n(C)c(=O)n2C	.	.	.	.	/	.
COc1cccc(NC(=O)CSc2nc3c(sc4ccccc43)c(=O)n2CCN(C)C)c1	?	.	?	15µM	-108	.
COc1ccc(/C=C2\CCc3c2nc2ccccc2c3C(=O)O)cc1OC	.	.	.	.	.	.
CN(C(=O)COn1nnc2ccc(Cl)cc21)C1CCS(=O)(=O)C1 (centres undefined)	.	.	.	.	.	.
CC(C)n1cc(/C=C/c2cc[n+](C)cc2)c2ccccc21	.	.	0.52µM	0.52µM	-76	/
CCCS(=O)(=O)c1cnc(C2COc3ccccc3O2)nc1N (centres undefined)	.	.	16µM	?	.	/
CCCCC(=O)NC(=S)Nc1cc(C(=O)O)ccc1OC	?	.	.	.	.	.
CC(C)(C)NS(=O)(=O)c1ccc2nc(NC(=O)Cc3cccs3)sc2c1	.	.	15µM	?	.	.
O=C(C[N+]1(CC#Cc2ccccc2)CCOCC1)c1ccc(Cl)cc1	.	.	?	?	.	.
Cc1ccnc(NC(=O)C2CCC(CNc3c(N4CCCC4)c(=O)c3=O)CC2)c1 (centres undefined)	?	.	?	.	-66.9	.
CCC(C(=O)NC(CC(=O)O)c1ccc(Cl)cc1)c1ccccc1 (centres undefined)	.	.	.	.	.	/
CC1CC(C)CN(S(=O)(=O)c2ccc(C(=O)Nc3sccc3C(N)=O)cc2)C1 (centres undefined)	?	.	20.6µM	18.4µM	.	.
C/C(=N\NC(=O)c1nnn(-c2nonc2N)c1CN(C)c1ccccc1)c1ccccn1	.	.	4.6µM	4.6µM	.	.
SMILES	TGFb SMAD3 inh	HepG2 tox	TDP1 cell noCPT	DT40 TDP1 CPT	IL1B secr inh	TDP1 block
COc1ccc(CCNC(=O)C(=O)NCC2OCCN2S(=O)(=O)c2ccc3c(c2)OCCO3)cc1 (centres undefined)	.	.	16.4µM	20.6µM	.	.
COc1cccc(NC(=O)CSc2nc3ccccc3c3nc4ccccc4n23)c1	.	.	16µM	12µM	.	.
CC(=O)N1CCN(C(=O)CSc2cc(C)c(Br)cc2C)CC1	.	.	?	.	.	.
CCN(CC)c1ccc(NC(=O)Cn2cc3c(n2)CCCC3)c(C)c1	.	.	?	?	/	.
N#C/C(=C\c1coc2ccccc2c1=O)C(N)=S	.	.	15µM	?	.	.
CC(C)(C)[C@H]1CCC(=O)N(CCSc2ccc(Br)cc2)CC1	?	.	22µM	?	/	/
FC(F)(F)c1cc(CO[C@@H]2CCCN[C@@H]2c2ccccc2)cc(C(F)(F)F)c1	?	.	13µM	?	?	/
COCCn1c(=NC(=O)/C=C/c2cccs2)sc2cc(NC(C)=O)ccc21	.	.	23µM	?	.	.
Cc1cc(C)cc(NC(=O)CCCc2nc(-c3ccco3)no2)c1	.	.	.	.	/	.
Cc1cc(C(=O)N/N=C/c2ccco2)c2ccccc2n1	.	.	?	?	.	.
CCOC(=O)CN(C(=O)COc1nc(-c2ccccc2)cc(C)c1C#N)c1ccccc1C	.	.	10µM	16µM	.	.
COc1ccc(CCCc2nnc(SCC(=O)Nc3cccc(F)c3C)o2)cc1	.	.	.	.	/	/
CCOc1ccc(NC(=O)C2CCN(C(=O)N3CC(C)Oc4ccc(Cl)cc43)CC2)cc1 (centres undefined)	?	.	15µM	23µM	/	.
Cc1cc(C)c(NC(=O)CSc2ncc(S(=O)(=O)c3ccc(C(C)(C)C)cc3)c(=O)[nH]2)c(C)c1	.	.	/	/	/	.
COc1ccccc1N(CC(=O)NC1CCCC1)C(=O)CCC(=O)Nc1ccccn1	.	.	.	.	.	/
O=C(O)C1=CC[C@@H](c2ccc(Cl)cc2)N(S(=O)(=O)c2ccc(Cl)cc2)[C@H]1c1ccc(Br)cc1	13µM	.	?	?	.	.
